Measurements taken from PubChem BioAssay AID1159580 (chemical genetic matrix, 2015).
Hit rate of the full screen: of about 5,500 compounds, about 2,000 (36%) were called active. Not shown: some 18% with an inconclusive outcome. Cut-off read from the data, not from the text of the source: active = normalized growth mostly below about 0.91 (no sharp cut-off); inconclusive = no clear call, values can overlap the other calls; inactive = mostly above about 0.92. The list shows a part of the results.

Assay: chemical genetic growth profiling, strain panel (AID 1159580);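 note: tested at 20 µM; growth read once vehicle control cultures reached saturation at 30 °C; 1 = growth at the plate median or of vehicle wells; lower values mean less growth of the strain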
Conditions: growth OD

Measured: normalized growth

CS(=O)(=O)c1ccc([C@@H](O)[C@@H](CO)NC(=O)C(Cl)Cl)cc1
inactive: S. cerevisiae deletion strains, locus YKL009W, strain mrt4, active compounds read low 0.977 | S. cerevisiae deletion strains, locus YKL068W, active compounds read low 0.978 | S. cerevisiae deletion strains, locus YKL085W, strain MDH1 (second series), active compounds read low 0.988 | S. cerevisiae deletion strains, locus YKL085W, strain MDH1, active compounds read low 0.988 | S. cerevisiae deletion strains, locus YKL160W, strain elf1, active compounds read low 1.02 | S. cerevisiae deletion strains, locus YKL190W, strain CNB1, active compounds read low 0.991 | S. cerevisiae deletion strains, locus YKR001C, strain vps1, active compounds read low 0.99 | S. cerevisiae deletion strains, locus YKR026C, strain gcn3, active compounds read low 1.03 | S. cerevisiae deletion strains, locus YKR091W, strain srl3, active compounds read low 1.01 | S. cerevisiae deletion strains, locus YLL001W, strain dnm1, active compounds read low 1 | S. cerevisiae deletion strains, locus YLL026W, active compounds read low 1.02 | S. cerevisiae deletion strains, locus YLL041C, strain sdh2, active compounds read low 1.02 | S. cerevisiae deletion strains, locus YLR027C, strain aat2, active compounds read low 1.01 | S. cerevisiae deletion strains, locus YLR039C, strain RIC1, active compounds read low 0.947 | S. cerevisiae deletion strains, locus YLR058C, strain SHM2, active compounds read low 0.965 | S. cerevisiae deletion strains, locus YLR102C, strain apc9, active compounds read low 0.978 | S. cerevisiae deletion strains, locus YLR113W, strain HOG1, active compounds read low 0.998 | S. cerevisiae deletion strains, locus YLR221C, strain rsa3, active compounds read low 1.01 | S. cerevisiae deletion strains, locus YLR258W, strain gsy2, active compounds read low 1.02 | S. cerevisiae deletion strains, locus YLR262C, strain YPT6 (second series), active compounds read low 1.03 | S. cerevisiae deletion strains, locus YLR262C, strain YPT6, active compounds read low 0.849 | S. cerevisiae deletion strains, locus YLR268W, strain sec22, active compounds read low 0.983 | S. cerevisiae deletion strains, locus YLR320W, strain mms22, active compounds read low 0.991 | S. cerevisiae deletion strains, locus YLR330W, strain CHS5, active compounds read low 0.982 | S. cerevisiae deletion strains, locus YLR342W, strain FKS1 (second series), active compounds read low 1.01 | S. cerevisiae deletion strains, locus YLR342W, strain FKS1, active compounds read low 1.01 | S. cerevisiae deletion strains, locus YLR357W, strain rsc2, active compounds read low 1 | S. cerevisiae deletion strains, locus YLR370C, strain arc18, active compounds read low 1.03 | S. cerevisiae deletion strains, locus YLR371W, strain rom2, active compounds read low 0.993 | S. cerevisiae deletion strains, locus YLR384C, strain iki3, active compounds read low 1.02 | S. cerevisiae deletion strains, locus YLR418C, strain cdc73, active compounds read low 0.98 | S. cerevisiae deletion strains, locus YML016C, strain PPZ1, active compounds read low 0.981 | S. cerevisiae deletion strains, locus YML032C, strain rad52, active compounds read low 1 | S. cerevisiae deletion strains, locus YML120C, strain ndi1, active compounds read low 1.05 | S. cerevisiae deletion strains, locus YML124C, strain tub3, active compounds read low 0.993 | S. cerevisiae deletion strains, locus YMR058W, strain fet3, active compounds read low 1.03 | S. cerevisiae deletion strains, locus YMR078C, strain ctf18, active compounds read low 0.975 | S. cerevisiae deletion strains, locus YMR125W, strain sto1, active compounds read low 1.04 | S. cerevisiae deletion strains, locus YMR129W, active compounds read low 1.02 | S. cerevisiae deletion strains, locus YMR205C, strain PFK2, active compounds read low 1.01 | S. cerevisiae deletion strains, locus YMR223W, strain ubp8, active compounds read low 1.02 | S. cerevisiae deletion strains, locus YMR231W, strain pep5, active compounds read low 1.03 | S. cerevisiae deletion strains, locus YMR263W, strain SAP30, active compounds read low 0.984 | S. cerevisiae deletion strains, locus YMR307W, strain GAS1, active compounds read low 1.06 | S. cerevisiae deletion strains, locus YNL067W, strain RPL9B, active compounds read low 0.973 | S. cerevisiae deletion strains, locus YNL071W, strain lat1, active compounds read low 1.03 | S. cerevisiae deletion strains, locus YNL128W, strain TEP1, active compounds read low 0.975 | S. cerevisiae deletion strains, locus YNL153C, strain GIM3, active compounds read low 0.981 | S. cerevisiae deletion strains, locus YNL183C, strain NPR1, active compounds read low 0.959 | S. cerevisiae deletion strains, locus YNL209W, strain ssb2, active compounds read low 1.04 | S. cerevisiae deletion strains, locus YNL233W, strain BNI4, active compounds read low 0.99 | S. cerevisiae deletion strains, locus YNL248C, strain rpa49, active compounds read low 1.07 | S. cerevisiae deletion strains, locus YNL250W, strain rad50, active compounds read low 0.981 | S. cerevisiae deletion strains, locus YNL271C, strain bni1, active compounds read low 0.995 | S. cerevisiae deletion strains, locus YNL298W, strain CLA4, active compounds read low 0.988 | S. cerevisiae deletion strains, locus YNL307C, strain MCK1, active compounds read low 0.985 | S. cerevisiae deletion strains, locus YNL322C, strain KRE1 (second series), active compounds read low 1.02 | S. cerevisiae deletion strains, locus YNL322C, strain KRE1, active compounds read low 0.983 | S. cerevisiae deletion strains, locus YNR049C, strain mso1, active compounds read low 1 | S. cerevisiae deletion strains, locus YNR052C, strain pop2, active compounds read low 0.993 | S. cerevisiae deletion strains, locus YOL006C, strain TOP1, active compounds read low 0.889 | S. cerevisiae deletion strains, locus YOL012C, strain htz1 1.83 | S. cerevisiae deletion strains, locus YOL147C, strain pex11, active compounds read low 0.99 | S. cerevisiae deletion strains, locus YOR001W, strain rrp6, active compounds read low 1.03 | S. cerevisiae deletion strains, locus YOR061W, strain CKA2, active compounds read low 0.944 | S. cerevisiae deletion strains, locus YOR069W, strain VPS5, active compounds read low 0.991 | S. cerevisiae deletion strains, locus YOR070C, strain gyp1, active compounds read low 1.03 | S. cerevisiae deletion strains, locus YOR080W, strain dia2, active compounds read low 1.02 | S. cerevisiae deletion strains, locus YOR083W, strain WHI5, active compounds read low 0.98 | S. cerevisiae deletion strains, locus YOR106W, strain vam3, active compounds read low 1.05 | S. cerevisiae deletion strains, locus YOR136W, strain idh2, active compounds read low 0.992 | S. cerevisiae deletion strains, locus YOR144C, strain elg1, active compounds read low 0.983 | S. cerevisiae deletion strains, locus YOR184W, strain ser1, active compounds read low 1.03 | S. cerevisiae deletion strains, locus YOR231W, strain MKK1, active compounds read low 0.967 | S. cerevisiae deletion strains, locus YOR265W, strain rbl2, active compounds read low 1.03 | S. cerevisiae deletion strains, locus YOR270C, strain vph1, active compounds read low 1.12 | S. cerevisiae deletion strains, locus YOR290C, strain snf2, active compounds read low 1.04 | S. cerevisiae deletion strains, locus YOR316C, strain cot1, active compounds read low 0.975 | S. cerevisiae deletion strains, locus YPL051W, strain arl3, active compounds read low 1.02 | S. cerevisiae deletion strains, locus YPL055C, strain LGE1, active compounds read low 0.984 | S. cerevisiae deletion strains, locus YPL078C, strain atp4, active compounds read low 1.04 | S. cerevisiae deletion strains, locus YPL106C, strain sse1, active compounds read low 1.01 | S. cerevisiae deletion strains, locus YPL240C, strain hsp82, active compounds read low 1.02 | S. cerevisiae deletion strains, locus YPL241C, strain CIN2, active compounds read low 0.968 | S. cerevisiae deletion strains, locus YPL256C, strain CLN2, active compounds read low 0.995 | S. cerevisiae deletion strains, locus YPR119W, strain clb2, active compounds read low 1 | S. cerevisiae deletion strains, locus YPR141C, strain kar3, active compounds read low 0.971 | S. cerevisiae deletion strains, locus YPR163C, strain tif3, active compounds read low 1 | S. cerevisiae deletion strains, locus YPR167C, strain met16, active compounds read low 0.975 | S. cerevisiae deletion strains, strain wtn01, active compounds read low 0.984 | S. cerevisiae strains, strain wild type, active compounds read low 0.963
